Screening results: PubChem, several laboratories
Only some compounds are listed: those with a hit (about 2.9% of all), similar ones and a draw of the others.
GDH-TPI counter – counter-screen for M. tuberculosis FBA inhibitors: GDH-TPI coupled enzymes; GDH-TPI coupled enzyme counterscreen, NADH absorbance; inhibition, % at 4.8 µM; 1.2% of 360,000 active; AID 588335; in the data active means inhibition above about 30%
Mtb BioA inh – BioA (M. tuberculosis) enzyme inhibition | inhibition, % at 9.99 µM | purified M. tuberculosis BioA enzyme, plate reader | 0.096% of 360,000 active; in the data active means inhibition above about 40%
FadD28 FP inh – M. tuberculosis FadD28 bisubstrate binding inhibition; FadD28 bisubstrate probe binding, fluorescence polarization; inhibition, % at 12.5 µM; 0.22% of 360,000 active; in the data active means inhibition above about 8.5%, passing the limit was not always enough
FBA Mtb inh – Mtb fructose-bisphosphate aldolase inhibition; 2.3% of 360,000 active; inhibition, % at 1 µM; P9WQA3; AID 588726; purified M. tuberculosis FBA, fluorescence read-out; in the data active means inhibition above about 27%
Target sequence (P9WQA3 whole entry, looked up): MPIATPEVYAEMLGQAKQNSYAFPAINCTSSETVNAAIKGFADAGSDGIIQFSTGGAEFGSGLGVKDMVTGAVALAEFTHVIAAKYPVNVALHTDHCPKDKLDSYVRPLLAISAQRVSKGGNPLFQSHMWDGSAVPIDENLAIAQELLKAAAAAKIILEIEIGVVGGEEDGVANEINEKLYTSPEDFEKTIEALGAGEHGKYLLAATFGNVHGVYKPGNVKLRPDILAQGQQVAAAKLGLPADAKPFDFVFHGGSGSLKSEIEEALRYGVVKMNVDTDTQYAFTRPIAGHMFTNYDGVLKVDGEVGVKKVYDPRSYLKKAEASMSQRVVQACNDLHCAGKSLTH
Mtb hypoxia inh – reduces hypoxia-regulated biosensor signal in M. tuberculosis. M. tuberculosis hypoxia-regulated fluorescent reporter, fluorescence. fluorescence inhibition, % (test concentration not listed). 0.1% of 300,000 active. AID 1159583; in the data active means fluorescence inhibition mostly above about 23%, no sharp cut-off; inactive means mostly below about 17%
Numbers stand for hits; - = inactive; . = no result given; + = active, no number.

SMILES	GDH-TPI counter	Mtb BioA inh	FadD28 FP inh	FBA Mtb inh	Mtb hypoxia inh
Cc1ccc(/C=N/NC(=O)c2cc3c(ccc4ccccc43)o2)o1	-	-	-	-	.
CCS(=O)(=O)c1nc(S(=O)(=O)c2ccc(C)cc2)c(NCCCN2CCCC2=O)s1	-	-	-	-	-
COc1ccc(-c2cc(=O)c3ccccc3o2)cc1	32	-	-	+	.
CCOc1ccc(C=NNC(=O)C(=O)N2CCCCCC2)c2ccccc12	.	.	.	.	-
CN(C)C(=O)C[C@@H]1C=C[C@H](NC(=O)c2ccc(F)cc2)[C@H](CO)O1	.	-	.	.	.
O=C(NN=Cc1cccnc1)c1cc(-c2cccs2)nc2ccccc12	.	.	.	.	-
CCCNC(=O)C[C@@H]1CC[C@@H]2[C@@H](COc3ccc(NC(=O)Nc4cccc(C)c4)cc3C(=O)N2C)O1	.	-	.	.	.
COc1cc(/C=N/NC(=O)C2C3CCCCC32C)cc(Br)c1O (stereo not drawn)	50.7	-	-	-	.
CCOC(=O)C1=C(CN2CCN(C(=O)c3ccco3)CC2)NC(=O)NC1c1ccc(Cl)cc1 (stereo not drawn)	-	-	-	-	-
Cc1cccc(-c2oc3ccccc3c2-c2ccc3c(c2)OCO3)c1	-	-	-	-	.
CC(C)OC(=O)c1c(N)n(CC2CCCO2)c2nc3ccccc3nc12 (stereo not drawn)	-	-	-	190	.
O=C(COc1ccc2c3c(c(=O)oc2c1)CCCC3)NCc1ccncc1	-	-	-	-	-
Cc1ccccc1S(=O)(=O)NCC[C@@H]1CC[C@@H](NC(=O)C2CCC2)[C@H](CO)O1	.	-	.	.	.
COc1cc(/C=N/N(C)C)cc(Br)c1O	32	.	-	-	.
N=c1c(C(=O)NCc2ccco2)cc2c(=O)n3ccccc3nc2n1C1CCCC1	-	-	-	+	-
COc1ccc(-c2ccc3[nH]c4c(c3c2)CCN2C(=O)[C@@H]([C@H](C)O)[C@@H](N(C)C(=O)Nc3cc(Cl)cc(Cl)c3)C[C@@H]42)cc1	-	-	40.6	-	.
COC(=O)c1cc2c(s1)-c1cc(F)ccc1OC2	31	.	-	62	-
C[C@H](CO)N1C[C@H](C)[C@H](CN(C)S(=O)(=O)c2ccc(Cl)cc2)Oc2ccc(NC(=O)CCN3CCOCC3)cc2CC1=O	.	-	.	.	.
NC(=NOC(=O)c1cc(Br)ccc1Cl)c1cccnc1	.	.	.	.	-
COC(=O)CSC1=C(C#N)C(=O)NC(c2ccccc2)S1 (stereo not drawn)	41	-	-	-	-
Cc1cccc(-c2ccc([C@H]3[C@@H](CO)N4CCCCN(S(=O)(=O)c5ccccc5F)C[C@H]34)cc2)c1	.	-	.	.	.
O=C(CCC(=O)N1CCSc2ccccc21)NCc1cccc(Br)c1	-	-	-	-	.
C/C(N)=C(/C#N)C(=O)COC(=O)c1ccccc1O	-	.	-	-	-
N#C/C(=C\c1ccc(OCc2ccc(F)cc2)cc1)C(=O)Nc1cccc(C(=O)O)c1	72.7	-	-	-	.
NC(=O)c1ccc(Oc2ncc(C(F)(F)F)cc2Cl)cc1	-	.	-	-	-
SMILES	GDH-TPI counter	Mtb BioA inh	FadD28 FP inh	FBA Mtb inh	Mtb hypoxia inh
Cc1ccccc1N(CC(=O)NC1CCCCC1)C(=O)c1csnn1	-	-	-	-	-
O=C(NCc1cccnc1)/C(=C\c1ccc(-c2cccc(Cl)c2)o1)S(=O)(=O)c1ccccc1	41	-	-	-	-
O=C(C[C@@H]1C[C@@H]2c3cc(NS(=O)(=O)c4ccc(F)cc4)ccc3O[C@@H]2[C@@H](CO)O1)NCc1cccc(F)c1	.	-	.	.	.
COc1ccc(-c2cc3c(c4c2ccn4C)C2CCC3O2)cc1OC (stereo not drawn)	.	-	-	-	.
CC1Cc2cc(/C=C3/SC(=S)NC3=O)ccc2O1 (stereo not drawn)	37	-	-	-	-
O=C(NC1CCCc2c1cnn2-c1cc(F)cc(F)c1)c1cc[n+]([O-])cc1 (stereo not drawn)	-	-	-	-	-
COCCNC(=O)C[C@@H]1CC[C@@H]2[C@H](COc3ccc(NC(=O)Nc4ccccc4)cc3C(=O)N2C)O1	.	-	.	.	.
Cc1nc2c(C)cccc2cc1C(=O)N/N=C/c1ccc(N(C)C)cc1	50.6	-	-	-	.
CCCCOc1[nH]c2nc(-c3ccco3)n(Cc3ccco3)c(=N)c2c1C#N	-	.	11	-	.
Cc1cccc(/C=N/NC(=O)c2cc3c(s2)-c2ccccc2CC3)c1	34	-	-	-	.
COCCn1c(N)c(C(=O)OCc2ccccc2)c2nc3ccccc3nc21	-	-	-	+	-
CCOP(=O)(Oc1ccccc1)c1c([N+](=O)[O-])cc(C(F)(F)F)cc1[N+](=O)[O-] (stereo not drawn)	-	-	-	-	41.8
O=C(c1cccc(Br)c1)N1CCCc2ccccc21	-	-	-	-	.
